High-throughput results as filed in PubChem BioAssay.
This excerpt belongs to a sample that is enriched for hits.
TbPYK inhibitor: T. brucei pyruvate kinase inhibition; Potency, µM (top dose mostly 76.8 µM), inactives show top-dose activity, negative = inhibition, actives largely listed as inhibitors; TbPYK enzyme, Kinase-Glo Plus ATP luminescence, 45 min; 410,000 compounds, 0.12% hits; AID 624173; note: potency is the fitted concentration of half-maximal effect; % is set by controls: 0 for no effect and ±100 for the full control effect; nearly all actives have a fitted effect of over 50% in size
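Luminescence from Kinase-Glo Plus, added after a 45-minute room-temperature reaction, served as the end-point read-out. The enzyme and substrate were preincubated with compound before ADP (130 uM final) initiated turnover. Concentration-effect curves came from normalized qHTS data.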
RE007 growth inh: less growth of the S. pombe RE007 Vpr strain; S. pombe RE007 Vpr strain, BacTiter-Glo ATP luminescence, 24 h; Potency, µM (series often up to 92.2 µM), for the others: at the top dose activity change, negative = less growth, most hits filed as inhibitors; 360,000 compounds, 0.21% hits; active = well fitted falling curve with a large enough effect; inconclusive = small, poorly fitted or top-dose-only effect; inactive = no such curve, though single readings can be large or run the other way; note: potency is the fitted concentration of half-maximal effect; % is set by controls: 0 for no effect and ±100 for the full control effect; nearly all actives have a fitted effect of over 50% in size
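Fission yeast RE007 carrying one integrated HIV-1 vpr copy, seeded at OD 0.01 in PMG+AL medium with 23 nL pinned compound. Grown 24 h at 30 degrees; viability read by BacTiter-Glo luminescence after 5 min.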
LmPK inh: inhibitors of Leishmania mexicana pyruvate kinase. purified LmPK, Kinase-Glo ATP luminescence, 1 h. Potency, µM (doses to about 57.5 µM), for the others: at the highest dose activity change, negative = inhibition, actives largely listed as inhibitors. 290,000 compounds, 0.37% hits. AID 1721; note: potency is the fitted concentration of half-maximal effect; % is set by controls: 0 for no effect and ±100 for the full control effect
Target sequence (Q27686 whole entry, looked up): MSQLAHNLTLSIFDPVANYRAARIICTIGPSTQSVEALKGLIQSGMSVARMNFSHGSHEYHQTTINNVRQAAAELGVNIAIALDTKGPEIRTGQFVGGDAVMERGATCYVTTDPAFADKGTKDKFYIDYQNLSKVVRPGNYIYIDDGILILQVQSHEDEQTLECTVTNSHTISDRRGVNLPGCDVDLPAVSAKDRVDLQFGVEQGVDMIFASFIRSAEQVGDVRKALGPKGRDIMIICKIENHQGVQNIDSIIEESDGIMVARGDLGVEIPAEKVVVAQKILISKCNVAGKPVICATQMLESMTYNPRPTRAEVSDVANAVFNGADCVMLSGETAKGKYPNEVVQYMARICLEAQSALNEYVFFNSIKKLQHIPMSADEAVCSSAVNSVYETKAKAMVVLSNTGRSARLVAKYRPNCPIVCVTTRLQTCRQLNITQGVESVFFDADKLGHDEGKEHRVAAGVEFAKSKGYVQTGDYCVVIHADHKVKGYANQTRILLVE
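Screened at intermediate enzyme activity to detect both inhibitors and activators: LmPK at 0.1 nM, with a 0.5 nM enzyme column as activation reference. PEP 0.5 mM, ADP 0.1 mM; ATP detected by luminescence after 1 h.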
Cycloheximide cs: affects cycloheximide protein synthesis inhibition readout, counter-screen; cell reporter, cycloheximide protein synthesis inhibition counterscreen; max response, %; 300,000 compounds, 12% hits; AID 2314; in the data active = max response mostly above about 13%, no sharp cut-off; inactive = mostly below about 14%; note: read at 38.3 µM for the half of the compounds with a filed dose; 0% is about no effect
Shiga inhibitor: blocks Shiga toxin action in Vero cells. inhibition, % at 38.7 µM. AID 2315. Vero cells, Shiga toxin protein synthesis inhibition reporter. 290,000 compounds, 9.2% hits; in the data active = inhibition mostly above about 28%, no sharp cut-off; inactive = mostly below about 43%; note: 0% is about no effect
FBPA Giardia inh: Giardia lamblia aldolase inhibition; A8B2U2; purified Giardia FBPA; 290,000 compounds, 0.71% hits; Potency, µM (doses to about 59.6 µM), without a hit: at the highest dose activity, negative = inhibition, actives largely listed as inhibitors; note: potency is the fitted concentration of half-maximal effect; % is set by controls: 0 for no effect and ±100 for the full control effect; nearly all actives have a fitted effect of over 55% in size
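Giardia FBPA (40 nM reagent) was preincubated 10 min at RT with compound (up to 57.5 uM final), then substrate plus GAPDH/TPI/NAD/arsenate coupling system with diaphorase/resazurin was added; resorufin fluorescence (525/598 nm) was read after 20 min.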
An asterisk follows results filed as active; ? = inconclusive; . = no result shown; [ ] = remark or other dose. Unless noted, calls come from the whole dose curve; as a rule, active = well fitted curve in the direction sought with a large enough effect; inconclusive = small, poorly fitted or top-dose-only effect, or another doubt; inactive = no such curve, though single readings can be large; an effect the other way counts as inactive or inconclusive.

SMILES	TbPYK inhibitor	RE007 growth inh	LmPK inh	Cycloheximide cs	Shiga inhibitor	FBPA Giardia inh
Cc1[nH][nH]c(=O)c1N=Nc1ccccc1Cl	-1%	-14%	-16%	22*	56*	1%
CSc1nnc([C@H](Cc2c[nH]c3ccccc23)NC(=O)OC(C)(C)C)o1	-16%	-3%	1%	26*	65*	-1%
CCCCCCCCN1C(=O)[C@H](CC(=O)NCc2cccc(C(F)(F)F)c2)C[C@@]2(C(=O)OCC)CCCC=C12	-3%	-2%	.	.	.	.
CC(=O)Nc1ccc(Nc2ncnc3c2cnn3-c2cccc(C)c2)cc1	6%	-1%	1%	33*	55*	3%
O=C(NC(=S)N1CCCCC1)c1cccnc1	-6%	19%	0%	-3	-8	?
CCn1c(-c2sc(-c3ccccc3)nc2C)n[nH]c1=S	?	19%	1%	-4	-22	5%
COC(=O)c1ccc(N/C=C/C(=O)c2ccc(OC)c(OC)c2)cc1	1%	4%	3%	8	-9	-1%
CC(C)c1ccc(NC(=O)c2cccnc2)cc1	-4%	-14%	-6%	23*	74	-12%
CC(=O)C(=Cc1ccc(C(=O)O)cc1)C(C)=O	-1%	1%	-4%	-1	-3	2%
O=C(CSCc1ccc(F)cc1)N1CCN(c2ccc(Cl)cc2)CC1	-3%	.	.	.	.	.
COc1ccccc1Nc1nc(N)nc(CN2CCOCC2)n1	-5%	-5%	-2%	-2	3	-24%
COc1ccc(N2C(=O)CC(N3CCN(c4cccc(Cl)c4)CC3)C2=O)cc1 (stereo unspecified)	0%	4%	2%	-3	-6	-5%
CC1(C)C(=O)C=C[C@@]2(C)C1C=C[C@@]1(C)C2CC[C@@]2(C)C(c3ccoc3)OC(=O)C3OC312 (stereo partly specified)	.	.	.	.	.	-3%
O=C(Nc1ccc(N2CCCC2)cc1)C(Cl)c1ccccc1 (stereo unspecified)	?	-22%	-19%	32*	70*	?
O=C(NN=C1CCCC1)c1cc(Br)ccc1O	-5%	-8%	1%	23*	43	-15%
Cc1nc2ccc([N+](=O)[O-])cc2nc1C	0%	4%	4%	12	-16	5%
N#CC(C(=O)Nc1ccccc1)=C1Nc2ccccc2N1	-2%	-18%	4%	30	75*	-15%
Cc1ccc2nc(-c3ccc(NC(=O)Cc4cccs4)cc3)[nH]c2c1	-4%	2%	-6%	30*	75	4%
COc1ccc(C(=O)CSc2nncn2C)cc1	-7%	11%	0%	3	19	-8%
CCc1ccc2nc(NC(=O)CCCc3cccs3)sc2c1	-20%	-16%	0%	33*	49*	5%
Nc1ccccc1C(=O)OCc1ccc([N+](=O)[O-])cc1	-4%	0%	0%	33*	76*	0%
O=C(Nc1ccc(NC(=O)c2cccs2)cc1Cl)c1ccco1	-5%	9%	7%[11.5 µM]	38*	96*	-4%
Cc1ccc(NC(=S)NC(C)(C)C)c([N+](=O)[O-])c1	-4%	-11%	2%	26*	25	-21%
COc1cccc(C(=O)Nc2ccc3nc(SCCOc4ccccc4)sc3c2)c1	1%	.	.	.	.	.
COCC(=O)N(Cc1cc2cc(C)ccc2[nH]c1=O)c1ccccc1	0%	-13%	0%	12*	22	4%
SMILES	TbPYK inhibitor	RE007 growth inh	LmPK inh	Cycloheximide cs	Shiga inhibitor	FBPA Giardia inh
COc1ccc(NC(=O)/C(=C\c2ccc(OC)c(OC)c2)NC(=O)c2ccco2)cc1	1%	-1%	-10%	2	-18	.
COc1ccc(NC(=O)COc2ccc3c(C)cc(=O)oc3c2)cc1S(=O)(=O)N1CCCCC1	4%	6%	.	.	.	.
CCN(c1ccccc1C)S(=O)(=O)c1nnc(NC(=O)c2ccc(OC)c(OC)c2)s1	-5%	.	.	.	.	.
Cc1ccc(NC(=S)NCc2ccc3c(c2)OCO3)cc1	-3%	-1%	3%	7	6	-3%
C/C(=N/NC(=O)c1ccccc1O)c1ccc(N2C(=O)C3CCCCC3C2=O)cc1 (stereo unspecified)	2%	-7%	-2%	22*	56*	-3%
COc1ccc(CC(=O)N/N=C(/C)c2ccco2)cc1	0%	4%	-5%	1	-7	0%
Cc1sc(NC(=O)c2ccco2)c(C(c2cccnc2)N2CCN(C)CC2)c1C (stereo unspecified)	-7%	-29%	6%	-1	-10	10%
COc1ccc(Nc2ncccc2C(=O)Nc2ccccc2)cc1	?	?	7%	7	-3	-27%
CC1Cc2ccccc2N1C(=O)CCn1c(=O)sc2ccccc21 (stereo unspecified)	2%	-18%	6%	12*	59	-12%
Cc1nn(C)c(C)c1CNC(=O)Nc1cccc(Cl)c1	3%	38%	15%	57*	114*	0%
O=c1c2c3c(sc2nc2sc(C4CC4)nn12)CCCC3	-8%	-20%	-9%	33*	54	0%
CC(=O)NC(=S)Nc1ccc(S(=O)(=O)Nc2nc(C)cc(C)n2)cc1	1%	11%	-4%	-1	-14	-3%
CCN(C)c1ccc(/C=N\n2nnnc2N)cc1	-6%	-13%	-4%	29*	65*	-5%
COc1ccc(/C=C/C(=O)c2ccc(C)c([N+](=O)[O-])c2)cc1O	-21%	.	0%	46*	79*	-10%
Cc1ccc(Cl)cc1N1CCN(C(=O)COCc2cc(-c3ccc4c(c3)OCO4)on2)CC1	0%	.	.	.	.	.
O=C(O)c1cccc(CN2C(=O)SC(Nc3ccccc3)C2=O)c1 (stereo unspecified)	-9%	18%	0%	17*	17	4%
Cc1ncc(CO)c(CNc2ccc(-c3nc4ccccc4[nH]3)cc2)c1O	0%	6%	0%	16*	28	8%
Cc1c(CC(=O)N2CCC(O)CC2)c(=O)oc2cc3c(cc12)CCC1(CCCCC1)O3	-2%	-1%	.	.	.	.
Cc1ccc(C(=O)c2ccc(N3CCOCC3)c(F)c2)cc1	3%	-28%	1%	62*	66*	-4%
N#Cc1c(SCC(N)=O)nsc1SCc1ccc(Cl)cc1	4%	5%	0%	5	-8	-2%
Nc1nn(-c2ccccc2)nc1C(=O)OCc1ccc(Cl)cc1	-2%	.	.	.	.	.
Brc1cc2c(cc1/C=N/Nc1nc3ccccc3s1)OCO2	-2%	5%	4%	21*	28*	0%
COc1cccc(C(=O)Nc2ccncc2)c1	.	.	-29%	8	25	1%
Fc1ccc2c(c1)C(c1ccncc1)=NNC(c1ccc(Cl)cc1)=N2	-12%	-28%	-1%	3	18	3%
Cc1ccc(CNC(=O)C(=O)NCC(c2cccs2)S(=O)(=O)c2ccccc2)cc1 (stereo unspecified)	0%[15.4 µM]	.	.	.	.	.
